# In PubChem BioAssay AID1347416 (National Center for Advancing Translational Sciences (NCATS), 2020):
# The whole screen tested about 4,100 compounds, of which about 1,600 (39%) were called active. Another 25% or so got no clear call; they are omitted. Calls follow the shape of the dose curve; as a rule, active = well fitted inhibition curve with a large enough effect; inconclusive = small, poorly fitted or top-dose-only effect; inactive = no such curve, though single readings can be large or run the other way. The list shows a part of the results. Entries that show only a call come without a potency.
# Test: qHTS Validation assay for Inhibitors of Plasmodium falciparum Dd2 growth in vitro; also: nearly all actives have a fitted effect of over 70% in size
# Conditions: P. falciparum Dd2 in RBCs, SYBR Green growth, 72 h; series mostly up to 28.7 µM
# Summary of the method: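 P. falciparum Dd2-infected red blood cells (2.5% hematocrit, 0.3% parasitemia) grown 72 h at 37 °C under 5% O2 with compounds in a titration, 29 uM to 0.5 nM final. Growth read as SYBR Green-1 fluorescence after ~16 h lysis; artesunate 300 nM as positive control.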
# Potency is read from the fitted curve at half-maximal effect.
row,Compound,Potency
1,CCN(CC)CCNC(=O)c1ccc(NC(=O)c2ccc(S(=O)(=O)N3CCCCCC3)cc2)cc1,8.41 µM (active)
2,N#Cc1ccc(CN2CC[C@@H]3C(=O)NCCCCCCN(Cc4ccncc4)[C@@H]3C2)cc1,10.6 µM (active)
3,O=C(Nc1ccc2c(N3CCOCC3)ncnc2c1)c1cccc(Br)c1,4.22 µM (active)
4,O=C(c1ccc2nc[nH]c2c1)N1CCCN(c2cc(-c3ccc(Cl)cc3)[nH]n2)CC1,inactive
5,Cc1ccc(CN2COc3ccc4c(-c5ccccc5)cc(=O)oc4c3C2)cc1,0.842 µM (active)
6,O=C(Nc1ccc(C2=NCCN2)cc1)c1ccc(C(=O)Nc2ccc(C3=NCCN3)cc2)c(Cl)c1,0.473 µM (active)
7,O=C(Nc1ccccc1)N[C@H]1[C@H](O)[C@@H](Oc2ccccc2)[C@@H]2OC[C@H]1O2,inactive
8,CC1CC(C)CN(C(=O)c2ccc3ccccc3c2)C1 (configuration not stated),2.37 µM (active)
9,Cc1ccc2nc(-c3ccccc3O)c(Nc3ccccc3C)n2c1,2.37 µM (active)
10,COCCN1CCNc2nc(CNCc3cnccn3)n(Cc3ccccc3)c2C1=O,inactive
11,Cn1nc(-c2nncn2CC2CC2)c2c1CCN(C(=O)c1[nH]nc3c1COc1ccccc1-3)C2,inactive
12,CCCN1CCN(C(=O)c2cc3c(s2)CCN(C(=O)c2ccc(F)cc2)C3)CC1,inactive
13,O=C(Oc1c(CN2CCOCC2)cc(Cl)c2cccnc12)c1ccccc1Br,7.5 µM (active)
14,CN(C)S(=O)(=O)c1ccc(N2CCCC2)c(C(=O)NC(c2ccccc2)c2ccccc2)c1,inactive
15,Cc1nc(CN2C(=O)OC3(CCN(C(=O)c4ccc(Oc5ccccc5)cc4)CC3)C2(C)c2ccccc2)cs1 (configuration not stated),13.3 µM (active)
16,O=C(CC(c1ccc(F)cc1)c1cn(Cc2ccccc2)c2ccc([N+](=O)[O-])cc12)N1CCOCC1 (configuration not stated),9.44 µM (active)
17,COc1ccc(N(CC(=O)NCc2ccccc2)C(=O)CCC(=O)Nc2cc(C)ccn2)c(OC)c1,10.6 µM (active)
18,O=C(Nc1cccc(F)c1)N1CCC(Oc2ncccc2C(=O)N2CCCCC2)C1 (configuration not stated),inactive
19,COc1cccc(-c2cc(C(=O)Nc3cc(Cl)ccc3O)on2)c1,4.73 µM (active)
20,CC(=O)N1CCN([C@H]2[C@@H]3OC[C@@H](O3)[C@@H](NC(=O)Nc3ccc(F)cc3)[C@@H]2O)CC1,inactive
21,COc1cc(C#Cc2c(-c3cncn3C)n(C)c3ccc(-c4ccc(OC)c(OC)c4)cc23)cc(OC)c1,4.73 µM (active)
22,O=C(CN1CCN(C(=O)c2ccco2)CC1)Nc1cc(C(F)(F)F)ccc1Cl,7.5 µM (active)
23,CCOc1ccc(-c2cc3c(=O)n(CCNC(=O)c4cccc(C#N)c4)ccn3n2)cc1,inactive

row,Compound,Potency
1,COc1ccc(-c2noc([C@@H]3CCCN3C(=O)CCCc3ccccc3)n2)cc1,inactive
2,COc1ccc2c(c1)c(CN1CCCCCCN(C)C(=O)[C@@H]3CCC[C@@H]31)cn2C,15 µM (active)
3,Cc1cccc(CNC(=O)c2nnn3cc(C)[nH]c(=O)c23)c1,inactive
4,Cc1cc2c(c3oc(=O)c4ccccc4c13)CN(Cc1ccc(F)cc1)CO2,2.66 µM (active)
5,CCOc1ccc(-c2cc3c(=O)n(CCNC(=O)c4ccc(C#N)cc4)ccn3n2)cc1,inactive
6,O=C(Nc1ccc(Cl)cc1)N1CCC2(CC1)CCN(Cc1cccs1)c1ccccc1O2,8.41 µM (active)
7,Cc1cccc(CNC(=O)c2cc3c(N4CCSCC4)nc(C)cn3n2)c1,inactive
8,Cc1ccc(CN2CCNC(=O)C2CC(=O)N(CC(C)C)CC(C)C)cc1 (configuration not stated),inactive
9,COc1cc2c(Nc3ccc(Br)cc3F)ncnc2cc1OCC1CCN(C)CC1,5.96 µM (active)
10,CCN(CC)C(=O)C[C@@H]1c2nc(NC(=O)c3cccc(F)c3)sc2C[C@@H]2[C@](C)(CO)[C@H](O)CC[C@]21C,9.44 µM (active)
11,COc1ccc(C(=O)N2CCC(C3CCN(S(C)(=O)=O)CC3)C2)c(OC)n1 (configuration not stated),inactive
12,COCCn1cnc2ccc(Nc3ccc(C(F)(F)F)cc3)nc2c1=O,inactive
13,COc1nc2c(cc1CNC(=O)C(C)(C)OC)C(=O)N(CCc1ccccn1)C2,inactive
14,O=C(COc1ccccc1)NC1CC(=O)N(c2ccc3c(c2)OCCO3)C1 (configuration not stated),inactive
15,CCOC(=O)Cn1c(=O)c2c(nc(N3CCCCC3)n2C)n(C)c1=O,inactive
16,Oc1cc(Nc2ccccc2)cc2cccnc12,6.68 µM (active)
17,O=C(NCc1ccc(F)cc1)c1c2c(nc3ccccc13)C(=O)N(C1CCCCC1)C2,inactive
18,CN(Cc1ccccc1)Cc1cc(C[C@@H]2CC[C@H](O)[C@@H](CNCc3ccccc3)O2)no1,4.73 µM (active)
19,CCC(=NC(CC)CO)C1=C(O)CC(C)(C)CC1=O (configuration not stated),inactive
20,O=C(CCc1cc(Cl)no1)N1CCc2nc3cc(-c4ccccc4)[nH]n3c(=O)c2C1,inactive
21,O=C1N(c2ccccc2C(F)(F)F)O[C@@]1(c1ccccc1)C1CCCC1,2.99 µM (active)
22,COc1ccc(C(CCN2CCN(c3ccccc3)CC2)c2c(O)cc(OC)cc2OC)cc1 (configuration not stated),0.944 µM (active)
23,COc1ccc(CCn2c(=N)c(C(=O)NCCN3CCOCC3)cc3c(=O)n4cccc(C)c4nc32)cc1OC,13.3 µM (active)

row,Compound,Potency
1,CN(C)C[C@@H]1CN(S(C)(=O)=O)C[C@H]1NC(=O)c1ccccc1,inactive
2,CCc1nc(CN(C)C(C(=O)O)c2ccc(C(C)(C)C#N)cc2)no1 (configuration not stated),inactive
3,COC(=O)CC1Oc2ccc(Cl)cc2-n2cc(-c3ccc(F)cc3)nc21 (configuration not stated),4.22 µM (active)
4,COc1ccc(OC)c(CCNC(=O)c2nc(-c3ccc(Cl)cc3)n3c2CCCCC3)c1,inactive
5,N#Cc1cc(C(=O)c2cc(Br)ccc2O)cn(C2CCCCC2)c1=O,0.668 µM (active)
6,O=C1CCCCN1Cc1nc(C2CCOC2)no1 (configuration not stated),inactive
7,COc1ccc2[nH]cc(CCNC(=O)C3(Cc4ccccc4)CCCCC(=O)N3)c2c1 (configuration not stated),5.96 µM (active)
8,COc1ccc(-c2csc(NC(=O)C(CC(=O)O)N3CCOCC3)n2)cc1 (configuration not stated),inactive
9,COc1ccc(CNCc2cc3c(C(C)(C)C)nn(-c4ccccc4)c3[nH]c2=O)cc1,0.842 µM (active)
10,CCN1CCN(c2cc(C)c3cc(NC(=O)c4cccc(Cl)c4)ccc3n2)CC1,4.73 µM (active)
11,Cc1nn(C(=O)CCCC(=O)N2CCCC2c2nc(C3CCOCC3)no2)c2ccccc12 (configuration not stated),inactive
12,COC(=O)c1nn(-c2ccc3c(c2)CCN3C(C)=O)cc1O,inactive
13,C=CCCC(=O)Nc1nc(C)c(-c2csc(Nc3ccc(Cl)cc3)n2)s1,inactive
14,Cn1c(=O)[nH]c2nnc(-c3ccc(Cl)c(Cl)c3)nc2c1=O,8.41 µM (active)
15,COc1ccc(-c2c3c(nc4sc(C(=O)Nc5ccc(F)cc5)c(N)c24)CC(C)(C)CC3=O)cc1,0.944 µM (active)
16,O=C1CCC2(CCCO2)CCN1Cc1ccccc1 (configuration not stated),inactive
17,Cc1ccc(S(=O)(=O)N2CCC(C(=O)NC3CC3)CC2)cc1,inactive
18,Cc1cc(C)cc(C(=O)NC2CCN(c3cc(-c4ccc(F)cc4)[nH]n3)C2)c1 (configuration not stated),inactive
19,COc1ccc(CCNC(=O)c2cc3c(=O)n4cccc(C)c4nc3n(CC3CCCO3)c2=N)cc1 (configuration not stated),inactive
20,COc1ccc(-c2noc(CCCC(=O)N3CCCC3c3nc(C4CCOCC4)no3)n2)cc1OC (configuration not stated),inactive
21,Cc1ccc(CNCc2cc3c(C(C)(C)C)nn(-c4ccccc4)c3[nH]c2=O)cc1,0.266 µM (active)
22,CC(NC(=O)c1ccc(NC(=O)c2ccco2)cc1)c1ccccc1 (configuration not stated),inactive
23,COc1cccc(NC(=O)CN(C)C(=O)c2ccc(-c3cccc(C(F)(F)F)c3)o2)c1,0.596 µM (active)

row,Compound,Potency
1,COc1ccccc1C(=O)NCc1nnc2ccc(-c3ccc(C)cc3)nn12,inactive
2,CN(C)c1cc(=O)c2ccnc(N3CCN(c4ccccn4)CC3)c2o1,inactive
3,COc1ccc(-c2[nH]nc3ncc(-c4cccnc4)nc23)cc1F,3.85 µM (active)
4,CCCN1C(CC(C)C)=NS(=O)(=O)c2cc(NC(=O)c3cccs3)ccc21,0.335 µM (active)
5,CCOC(=O)c1c(CN(C)C)n(-c2ccc(C)cc2)c2cc(Br)c(O)cc12,4.22 µM (active)
6,CCc1cccc(C)c1Nc1c(-c2cccc(O)c2)nc2sccn12,inactive
7,CCOC(=O)c1c(S(=O)(=O)N2CCCC(C(=O)N3CCN(c4cc(C)ccc4C)CC3)C2)c(C)n(C)c1C (configuration not stated),1.5 µM (active)
8,Cc1cccc(CSc2nn3c(=O)c(C)nnc3s2)c1,inactive
9,CC(C)NC(=O)N1CCCC(Cn2c(C3CC3)nc3cccnc32)C1 (configuration not stated),inactive
10,Fc1ccc(CN2CC[C@H](c3nc4ccc(C(F)(F)F)cc4[nH]3)C2)cc1F,inactive
11,COc1cc(OC)c(OC)cc1CN1CCc2nc(N(C)C)[nH]c(=O)c2CC1,inactive
12,Cn1cnc2ccc(-c3cccc(O)c3)nc2c1=O,6.11 µM (active)
13,c1ccc(CCNc2nc(-c3ccccn3)nc3ccccc23)cc1,4.73 µM (active)
14,O=C1CCC2(CCN1)CCN(C(=O)C1CCCCC1)CC2,inactive
15,CN(C)C(=O)c1cccnc1OC1CCN(CCc2ccccc2)CC1,inactive
16,CCOc1ccc(CN2CC[C@@](C)(O)[C@H](N3CCCC3)C2)cc1,inactive
17,COC(=O)c1ccc(Nc2ncnc3c2nc2n3CCCC2)cc1,inactive
18,COc1ccc(/C=N/Nc2nc(Nc3ccccc3)nc(N3CCCC3)n2)cc1[N+](=O)[O-],6.68 µM (active)
19,Oc1ccc(-c2nc(C3CC3)nc3c2CN(CC2CCCCC2)CC3)cc1,6.68 µM (active)
20,COC(CSc1nc(N)c2c3c(sc2n1)CN(C)CC3)OC,inactive
21,CCc1ccc(NC(=O)CSc2nc3n[nH]c(C)c3c(=N)n2-c2ccc(C)cc2)cc1,6.68 µM (active)
22,NCC(=O)N1CCC(n2nccc2NC(=O)c2ccc3c(c2)OCO3)CC1,inactive
23,Cc1nc([C@@H]2CN(C(=O)c3nccc4ccccc34)C[C@H]2C(N)=O)n[nH]1,inactive
